Reference: PubChem BioAssay AID707 (Columbia University Molecular Screening Center, 2007)
The whole screen tested about 91,000 compounds, of which about 310 (0.34%) were called active. Cut-off read from the data, not from the text of the source: active = inhibition above about 80%; inactive = the rest. The entries come from a sample that favours actives as a whole.

Molecular target: Bifunctional epoxide hydrolase 2 (Homo sapiens) (UniProt P34913)
Test: sEH enzyme activity blockers – biochemical, human sEH, primary screen (AID 707)
Settings: recombinant human sEH enzymatic activity assay; at 2 µM; hits give high values

Chain of Bifunctional epoxide hydrolase 2 (Homo sapiens) (P34913 whole entry, looked up): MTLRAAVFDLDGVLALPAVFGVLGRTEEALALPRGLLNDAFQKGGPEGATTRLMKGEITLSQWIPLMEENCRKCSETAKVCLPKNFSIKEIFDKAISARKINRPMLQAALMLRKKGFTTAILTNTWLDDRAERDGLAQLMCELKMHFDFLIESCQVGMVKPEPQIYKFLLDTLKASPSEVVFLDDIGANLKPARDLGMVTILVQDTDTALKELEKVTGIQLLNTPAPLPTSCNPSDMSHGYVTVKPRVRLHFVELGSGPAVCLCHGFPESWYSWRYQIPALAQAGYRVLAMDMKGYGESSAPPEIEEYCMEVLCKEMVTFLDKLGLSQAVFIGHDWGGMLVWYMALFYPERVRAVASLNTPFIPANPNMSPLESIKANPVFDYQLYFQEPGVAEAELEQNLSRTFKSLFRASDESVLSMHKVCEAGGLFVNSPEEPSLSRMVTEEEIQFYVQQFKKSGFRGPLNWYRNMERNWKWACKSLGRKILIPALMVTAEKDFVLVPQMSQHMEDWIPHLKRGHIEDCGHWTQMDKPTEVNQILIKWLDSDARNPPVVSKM

inhibition, active:
Cc1cccc(NC(=O)Nc2cccc(Oc3c(F)c(F)c(F)c(F)c3F)c2)c1 80.6%
CCCCNC(=O)CSc1nc2ccc(NC(=O)CSc3nnc(COc4ccccc4C)n3C)cc2s1 88.5%
CCCCCC(=O)Nc1ccc2oc(-c3ccncc3)nc2c1 84.3%
COc1ccc(CCNC(=O)c2ccc3c(c2)NC(=O)C(N2CCOCC2)S3)cc1OC (stereo not drawn) 100%
O=C(/C=C/c1cc2c(cc1Br)OCO2)NCc1ccc(Cl)cc1 85.9%

inhibition, inactive:
CCN(CC)CCNc1ccc(Cl)cc1[N+](=O)[O-] 6.5%
CN(C)Cc1ccccc1C1(O)c2ccccc2CSc2ccccc21 (stereo not drawn) 5.7%
Cc1ccc(-c2csc(N(Cc3ccco3)C(=O)c3cccs3)n2)cc1 -9.9%
COc1ccc2c(c1OC)C(=O)c1ccccc1C2=O -2.2%
Cc1ccc(-c2nc3ccccc3[nH]2)cc1NC(=O)c1sc2ccccc2c1Cl 10.9%
CCOC(=O)C1=C(CN2CCc3ccccc32)NC(=O)NC1c1cc(C)ccc1C (stereo not drawn) -4.9%
CO/N=C/c1ccc(N2CCN(C(=O)c3cccc(Cl)c3)CC2)c([N+](=O)[O-])c1 -9.1%
CCOc1ccc(Nc2nc(Cc3nnc(SCC(=O)NC4CCCC4)n3C)cs2)cc1 10.9%
O=C(Nc1ccn(Cc2ccccc2F)n1)c1ccc(COc2ccc(Cl)cc2Cl)o1 1.6%
CN(C)/C=C(\C#N)C(=O)c1cccnc1Oc1ccc(F)cc1F 12.8%
Cc1nn(-c2ccccn2)c2c1C(c1ccncc1)C1=C(CC(C)(C)CC1=O)N2 (stereo not drawn) -0.7%
Fc1ccccc1COc1ccccc1CNCc1ccncc1 5.2%
Cc1occc1C(=O)NNC(=S)NCC(C)C -18%
COC(=O)c1ccccc1OCC(=O)N1CCN(c2ccc(Cl)cc2)CC1 46.4%
NC(=O)C1(N2CCCCC2)CCN(C(=S)Nc2ccc(Cl)cc2)CC1 0.6%
ONC(=Nc1ccc(Cl)cc1)c1ccccc1Cl -9.2%
CC(C)C(OC(=O)c1cccs1)C(=O)NC1CCCCC1 (stereo not drawn) -8.3%
COC(=O)c1ccc(C(=O)Nc2cc(Cl)ccc2Cl)cc1NC(=O)c1ccccc1C -1.7%
C=CCNc1nc(N)c(C(=C(C#N)C#N)c2ccccc2)s1 4.9%
CC(=O)c1cnc(SCCN2C(=O)c3ccccc3C2=O)nc1C 8.1%
O=C(Cn1cncn1)N/N=C/c1c2ccccc2cc2ccccc12 2%
Cc1nn(CC(=O)Nc2nc3ccccc3s2)c(C)c1[N+](=O)[O-] -6.1%
CCOc1ccc(C(=O)NC2CCN(S(=O)(=O)CC)CC2)cc1 -0.5%
Cc1cc(C(=O)OCC(=O)Nc2ccc(F)c(F)c2)c(C)o1 7.9%
COc1cccc(NC(=O)Cc2ccc(C)cc2)c1 1.6%
CC1(C)CC(=O)C(C=NCCN2CCN(C(=S)Nc3cccc(Cl)c3)CC2)=C(O)C1 13.9%
COc1ccc(C(=S)Nc2ccccc2)cc1 4.8%
CCOC(=O)/C(=C\c1ccc([N+](=O)[O-])cc1)C(=O)c1cc(C(C)=O)c(Nc2ccccc2)s1 10.3%
O=C(c1ccccc1)C(Cn1cncn1)C(Sc1ccccc1)c1ccccc1 (stereo not drawn) -1.8%
O=C1CSC(c2ccccc2)N1c1nc(-c2ccc(Cl)cc2Cl)cs1 (stereo not drawn) 10.5%
CC(C)CC(=O)N1CCC(O)(CS(=O)(=O)Cc2ccccc2)CC1 1.9%
CCCC(=O)NC(Nc1ccccc1OC)C(Cl)(Cl)Cl (stereo not drawn) 6.5%
Cc1cccc(N(C(=O)Cc2cccs2)C(C(=O)NC2CCCC2)c2ccsc2)c1 (stereo not drawn) 1.9%
Cc1ccsc1C(C(=O)NC1CCCCC1)N(C(=O)Cc1cccs1)C1CC1 (stereo not drawn) 5.3%
O=C(NCCCN1CCCCC1)c1ccc2c(c1)NC(=O)C(N1CCOCC1)S2 (stereo not drawn) 10%
N/C(=N\OC(=O)c1cc(-c2ccccc2)nc2ccccc12)c1ccncc1 -2%
Cc1cc2cc3c(N)[nH]nc3nc2cc1C 4.3%
C=CCOc1c2ccc(C(=O)N(CC)c3ccc(OC)cc3)cc2nn1C 10.6%
O=C(COc1ccc(Cl)cc1)NCCC1=CCCCC1 14.4%
CN(C(=O)CSc1nc(C2CC2)nc2ccccc12)c1nc(-c2ccccc2)cs1 4.4%
COC(=O)C(NC(=O)c1ccc(OC)cc1)(Nc1ncc(S(=O)(=O)c2ccc([N+](=O)[O-])cc2)s1)C(F)(F)F (stereo not drawn) -1.7%
CCC(C)n1c(-c2cc(OC)c(OC)c(OC)c2)nc2nc3ccccc3nc21 (stereo not drawn) -0.7%
O=C(NNC(=O)c1cccnc1)Nc1ccccc1 -21.5%
O=C(NNS(=O)(=O)c1ccc(Cl)cc1)C1CCN(Cc2ccccc2)CC1 -4%
O=C(/C=C/c1ccccc1)N/C(=C/c1ccccc1)C(=O)Nc1ccccc1O 2.8%
Cc1ccc(-c2nn(-c3ccccc3)cc2/C=N/NC(=O)c2ccc3c(c2)OCO3)cc1 -6.2%
CCNC(=S)Nc1cccc(Cl)c1C -0.5%
COC(=O)CNC(=O)c1ccccc1[N+](=O)[O-] -15.7%
Cn1c2ccccc2n2c(=O)c(=O)n(CC(=O)c3ccc(F)cc3)nc12 -2%
CCOC(=O)NCc1ccc2c(c1)OCO2 4.7%
CC(=O)Nc1cccc(/C(C)=N/NC(=O)c2ccccc2Cl)c1 7.7%
COc1ccc(SCc2noc(C(=O)NCC3CCCO3)c2C(=O)O)cc1 (stereo not drawn) 1.5%
COCc1cc(C)nc2sc3c(=O)n(-c4cccc5ccccc45)nnc3c12 3.4%
CC(C)N(c1ccccc1)c1ncnc(NCCC(=O)O)c1[N+](=O)[O-] -1.2%
N#Cc1cc([N+](=O)[O-])ccc1Oc1cccc(/C=N/NC(=O)c2ccc(Cl)cc2)c1 18.1%
CCOC(=O)N1CCN(c2c(NCCCN3CCCC(C)C3)c(=O)c2=O)CC1 (stereo not drawn) -4.6%
C=CCn1c(-c2ccc(Cl)cc2)ccc(C#N)c1=O -0.8%
CNC(=S)NNC(=O)c1sccc1OCc1ccccc1 -3.9%
Cc1cc(OC(=O)c2c(Cl)cccc2Cl)nc(C)n1 -21.2%
O=C(CCc1ccc(S(=O)(=O)N2CCOCC2)cc1)Nc1ccc2ccccc2c1 21.6%
CCOc1ccc(NC(=O)Nc2cc(C)on2)cc1 2.9%
C/C(=N/NC(=O)c1ccc(NC(=O)c2ccc(F)cc2)cc1)c1ccccc1 -3.4%
COc1ccc(OCC(=O)NN2Cc3ccccc3C2=N)cc1 4.7%
CCOC(=O)Nc1ccc(S(=O)(=O)N(C)C(C)C)cc1 1.6%
N#Cc1ccc(-c2ccc(Cl)cc2)nc1Oc1ccc(F)cc1 7.8%
Cc1c(NC(=O)CCCOc2ccccc2)cccc1[N+](=O)[O-] 11.7%
O=C(CN1C(=O)NC(Cc2ccccc2)(Cc2ccccc2)C1=O)NCC1CCCCC1 -8.9%
COCCCn1c(SCc2cccc(OC)c2)nc2cc(OC)c(OC)cc2c1=N 7.8%
COc1cccc(/C=N/NC(=O)C(=O)N2CCCC2)c1 -4.3%
CC(=O)Nc1ccccc1C(=O)C(=O)Nc1ccc(F)cc1 -20.5%
CC(CC(=O)Nc1cc(C(F)(F)F)ccc1Cl)c1ccccc1 (stereo not drawn) 49.5%
COc1ccccc1N(C)S(=O)(=O)c1ccc(C(=O)N2CCC(C(N)=O)CC2)cc1 12.9%
O=C(Nc1ccc2oc(-c3ccc4ccccc4c3)nc2c1)c1cccs1 34.6%
CCn1c2ccccc2c2cc(NC(=O)C/C(C)=N/NC(=O)c3ccccc3N)ccc21 4.8%
CC1CCCCN1CC(=O)NCc1ccc2c(c1)OCO2 (stereo not drawn) 3.9%
Cc1cccc(-n2ncc(C#N)c2-n2cccc2)c1 0.9%
COc1ccc(C(=O)N2CCc3cc(OC)c(OC)cc3C2c2cccc([N+](=O)[O-])c2)cc1 (stereo not drawn) 0.6%
COc1ccc(C)cc1NC(=O)CCC(=O)Nc1nnc(C(F)(F)F)s1 15.2%
Cc1ccc(OCC(=O)N/N=C/c2ccncc2)cc1 -19.2%
CCOc1ccc(C(CCc2ccccc2)NC(=O)c2ccc(OC)c(OC)c2)cc1OCC (stereo not drawn) -23.6%
CN(C)/C(CN1CCCCC1)=C1\N=C(c2ccccc2)OC1=O 6.9%
O=[N+]([O-])c1ccc(NCCCN2CCOCC2)c(Cl)c1 19.3%
Cc1nc(Cl)c2oc3ccccc3c2n1 0.8%
CS(=O)(=O)N(CC(=O)Nc1ccc(F)cc1F)c1cccc([N+](=O)[O-])c1 1.3%
CC1CCN(C(NC(=O)c2ccco2)C(=O)c2ccccc2)CC1 (stereo not drawn) -0.8%
Cc1cc2c(c(=O)n1C)C(C(C)C)C(C#N)=C(N)O2 (stereo not drawn) -3.6%
O=C(CSc1ccc(/C=N/NC(=O)c2cccc(F)c2)o1)Nc1ccccc1 79%
Cc1ccccc1OCc1nnc(SCC(=O)N2c3ccccc3Sc3ccc(Cl)cc32)o1 -2.3%
